# Several values for one entry are separate records, joined by “and”; a condition that tells them apart may be missing. Equal entries are not always repeated. Records with an inconclusive call do not appear. Where a call stands in place of a potency, no number is given. Where a structure was tested more than once in an assay, its records may differ in their call. Activity calls are given as the source filed them. Unless noted, calls follow the shape of the full dose curve.
# Experiments:
# [1] = Primary qHTS for Vero E6 cytotoxicity: counterscreen for inhibitors of SARS-S pseudo-typed particle cell entry (AID 1479150)
# [2] = Primary qHTS for inhibitors of MERS-S pseudo-typed particle cell entry (AID 1479149); also: nearly all actives have a fitted effect of over 60% in size; also: potency is read from the fitted curve at half-maximal effect
# [3] = Confirmatory qHTS to identify inhibitors of SARS-CoV-2 cell entry (AID 1645844); also: potency is read from the fitted curve at half-maximal effect; nearly all actives have a fitted effect of over 45% in size
# Summary of the method: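 Luminescence from a luciferase reporter, read 48 hr after pseudotyped-particle addition, gives entry signal, normalised to spike-bearing PP wells and bald PP lacking fusion protein wells. Cells are Expi293F stably expressing human ACE2, compound-pretreated 1 hr.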
# [4] = Cytotoxicity counterscreen for inhibitors of SARS-CoV-2 cell entry (AID 1645845); also: nearly all actives have a fitted effect of over 50% in size
# Summary of the method: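 48 h compound treatment (after 1 h preincubation), HEK293-ACE2 cells, 37 C/5% CO2; ATP luminescence endpoint; normalized to cell wells and media blanks.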
# [5] = Primary qHTS to identify inhibitors of SARS-CoV-2 cell entry (AID 1645846); settings: activity change, negative = inhibition: at 57.1 µM (top of the series) unless noted; also: nearly all actives have a fitted effect of over 45% in size; also: potency is read from the fitted curve at half-maximal effect
# Summary of the method: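 Inhibition of spike-mediated entry was scored in human ACE2-transfected Expi293F cells. Particles were MLV-pseudotyped with Wuhan-Hu-1 S carrying a 19-aa C-terminal deletion; signal was luciferase after two days, scaled between spike PP and fusion-protein-free PP.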
# [6] = VSVG counterscreen qHTS to identify inhibitors of SARS-CoV-2 cell entry (AID 1645847); also: potency is read from the fitted curve at half-maximal effect; nearly all actives have a fitted effect of over 65% in size
# Summary of the method: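 Luminescence from a luciferase reporter, normalised to bald particle and VSV-G pseudotyped particle wells, is the read-out. Cells are HEK293 expressing human ACE2, exposed to compound 1 h before a 48 h particle infection at 37 °C.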
# [7] = biological target: Calcium and integrin-binding protein 1 (Homo sapiens) (UniProt Q99828); test: Validation qHTS for Identification of Calcium Integrin Binding protein 1 (CIB1) Competitor (AID 1508618; active = well fitted curve in the direction sought with a large enough effect; an effect the other way counts as inactive or inconclusive)
# Sequence of Calcium and integrin-binding protein 1 (Homo sapiens) (Q99828 whole entry, looked up): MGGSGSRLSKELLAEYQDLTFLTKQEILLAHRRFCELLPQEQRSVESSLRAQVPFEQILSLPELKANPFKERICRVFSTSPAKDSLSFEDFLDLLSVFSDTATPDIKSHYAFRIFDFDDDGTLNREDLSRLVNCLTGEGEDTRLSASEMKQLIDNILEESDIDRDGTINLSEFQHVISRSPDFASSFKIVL
# Summary of the method: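 Fluorescence polarization with 1 uM CIB1-GST and 100 nM FITC-alphaIIb peptide in HEPES pH 7.4, NaCl, 5 mM CaCl2, Tween20. Compounds at up to 114 uM final, preincubated with protein 15 min; read after 15 min more at RT.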
# [8] = biological target: Calcium and integrin-binding protein 1 (Homo sapiens) (UniProt Q99828); test: Primary qHTS for Identification of Calcium Integrin Binding Protein 1 (CIB1) Competitor (AID 1508620; active = well fitted curve in the direction sought with a large enough effect; an effect the other way counts as inactive or inconclusive;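 also: GST tagged CIB1 binding a fluorescein labelled alphaIIb integrin peptide tracer; top concentration of the series differs between compounds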)
# Summary of the method: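 CIB1-GST (1 uM final) and compound incubated 15 min at room temperature before adding FITC-alphaIIb peptide tracer (100 nM final). Competition for binding read by fluorescence polarization (ex 480, em 540) after another 15 min at room temperature.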
# [9] = Primary qHTS for small molecule stabilizers of the endoplasmic reticulum resident proteome: Secreted ER Calcium Modulated Protein (SERCaMP) assay (AID 1508630; active = well fitted curve in the direction sought with a large enough effect; an effect the other way counts as inactive or inconclusive)
# Summary of the method: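 GLuc-SERCaMP-expressing SH-SY5Y cells, pretreated 16 h with compound, are challenged with thapsigargin to empty ER calcium stores; after 4 h, coelenterazine is added directly to the medium and luminescence is imaged.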
# [10] = biological target: Cytochrome P450 2D6 (Homo sapiens) (UniProt P10635); test: Cytochrome P450 family 2 subfamily D member 6 (CYP2D6) small molecule antagonists: luciferase biochemical (cell-free) qHTS assay (AID 1645840; active = well fitted curve in the direction sought with a large enough effect in the repeat runs; an effect the other way counts as inactive or inconclusive; also: nearly all actives have a fitted effect of over 55% in size)
# Sequence of Cytochrome P450 2D6 (Homo sapiens) (P10635 whole entry, looked up): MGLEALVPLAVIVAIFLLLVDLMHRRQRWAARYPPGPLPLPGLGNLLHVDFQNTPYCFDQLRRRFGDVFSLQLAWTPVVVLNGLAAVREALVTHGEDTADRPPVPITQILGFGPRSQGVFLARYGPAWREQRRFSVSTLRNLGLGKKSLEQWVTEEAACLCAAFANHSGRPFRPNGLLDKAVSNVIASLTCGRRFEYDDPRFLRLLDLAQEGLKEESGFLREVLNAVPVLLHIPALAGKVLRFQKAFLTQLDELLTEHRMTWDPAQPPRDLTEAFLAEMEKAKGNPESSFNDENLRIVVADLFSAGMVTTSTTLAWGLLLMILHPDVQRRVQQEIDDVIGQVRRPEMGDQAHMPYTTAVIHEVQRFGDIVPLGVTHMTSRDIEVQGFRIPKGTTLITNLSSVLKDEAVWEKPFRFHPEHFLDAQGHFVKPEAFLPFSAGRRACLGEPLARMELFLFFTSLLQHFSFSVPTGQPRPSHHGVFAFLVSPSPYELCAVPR
# Summary of the method: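 P450-Glo luminescent screen: recombinant CYP2D6 enzyme–proluciferin substrate mix preincubated with compound 10 min at room temperature, then NADPH regeneration added for 1 h at room temperature. Detection reagent added for 20 min; luciferin light read as relative luminescence units.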
# [11] = biological target: Cytochrome P450 2C9 (Homo sapiens) (UniProt P11712); test: Cytochrome P450 family 2 subfamily C member 9 (CYP2C9) small molecule antagonists: luciferase biochemical (cell-free) qHTS assay (AID 1645842; active = well fitted curve in the direction sought with a large enough effect in the repeat runs; an effect the other way counts as inactive or inconclusive; also: nearly all actives have a fitted effect of over 55% in size; also: potency is read from the fitted curve at half-maximal effect)
# Sequence of Cytochrome P450 2C9 (Homo sapiens) (P11712 whole entry, looked up): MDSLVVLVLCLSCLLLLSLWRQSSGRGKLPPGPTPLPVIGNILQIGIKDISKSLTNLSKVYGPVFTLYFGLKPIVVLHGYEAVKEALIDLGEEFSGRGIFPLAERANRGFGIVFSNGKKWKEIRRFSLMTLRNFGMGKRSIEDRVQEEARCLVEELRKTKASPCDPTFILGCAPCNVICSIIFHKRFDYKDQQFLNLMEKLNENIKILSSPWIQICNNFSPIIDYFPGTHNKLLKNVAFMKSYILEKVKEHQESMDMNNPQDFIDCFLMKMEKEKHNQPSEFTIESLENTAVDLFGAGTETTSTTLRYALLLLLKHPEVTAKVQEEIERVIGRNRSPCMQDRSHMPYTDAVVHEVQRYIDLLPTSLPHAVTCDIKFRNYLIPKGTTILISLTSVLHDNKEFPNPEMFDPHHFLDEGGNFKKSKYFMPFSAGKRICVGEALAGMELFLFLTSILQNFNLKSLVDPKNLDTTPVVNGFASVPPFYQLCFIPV
# Summary of the method: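 Luminescence, after 20 min with luciferin detection reagent, reflected CYP2C9 turnover during a 1 h NADPH-driven reaction at 37C. Enzyme-substrate mix contained 0.4% bovine serum albumin and was preincubated with compound 10 min at room temperature.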
# [12] = Confirmatory qHTS for VERO E6 Cytotoxicity Assay: Counterscreen for SARS-CoV-2 CPE Assay (AID 1508605); also: nearly all actives have a fitted effect of over 60% in size
# [13] = Confirmatory qHTS for activators (rescue) of SARS-CoV-2 Cytopathic Effect (CPE) (AID 1508606); also: potency is read from the fitted curve at half-maximal effect; nearly all actives have a fitted effect of over 70% in size
# [14] = Primary qHTS for inhibitors of La Crosse Virus (LACV) - induced cell death in SH-SY5Y cells (AID 1508616; active = well fitted curve in the direction sought with a large enough effect; an effect the other way counts as inactive or inconclusive; also: potency is read from the fitted curve at half-maximal effect)
# Summary of the method: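 Readout was luminescence from ATPLite 1step added after a 6-day LACV infection (0.01 MOI) of SH-SY5Y cells that had received pin-transferred compound 24 hr after seeding.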
structure (smiles),measurement,setting,value
CSc1ccc2c(c1)N(CCC1CCCCN1C)c1ccccc1S2 (configuration not stated),Potency,[1],inactive
CCc1nn(CCCN2CCN(c3cccc(Cl)c3)CC2)c(=O)n1CCOc1ccccc1,Potency,[1],inactive
CCC1=C[C@@H]2CN(C1)Cc1c([nH]c3ccccc13)[C@@](C(=O)OC)(c1cc3c(cc1OC)N(C)[C@H]1[C@@](O)(C(=O)OC)[C@H](OC(C)=O)[C@]4(CC)C=CCN5CC[C@]31[C@@H]54)C2,Potency,[2],3.16 µM (active)
same,Potency,[3],1.48 µM (active)
same,Potency,[4],inactive
same,Potency,[5],2.82 µM (active)
same,"activity change, negative = inhibition",[5],-90.3%
same,Potency,[6],1.67 µM (active)
CCN(CC)C(=S)SSC(=S)N(CC)CC,Potency,[2],inactive
same,Potency,[5],891 nM (active) and 7.94 µM (active)
C[C@](N)(Cc1ccc(O)c(O)c1)C(=O)O,Potency,[2],inactive
same,Potency,[1],inactive
same,Potency,[5],inactive
same,"activity change, negative = inhibition",[5],-1.67%
C[C@@H]1O[C@@H](O[C@H]2C[C@@H](O)[C@]3(CO)[C@H]4[C@H](O)C[C@]5(C)[C@@H](C6=CC(=O)OC6)CC[C@]5(O)[C@@H]4CC[C@]3(O)C2)[C@H](O)[C@H](O)[C@H]1O,Potency,[2],inactive
same,Potency,[7],inactive
same,Potency,[8],inactive
same,outcome,[9],inactive
same,Potency,[10],inactive
same,Potency,[11],inactive
Cc1ccc(NC(=O)c2ccc(CN3CCN(C)CC3)cc2)cc1Nc1nccc(-c2cccnc2)n1,Potency,[1],inactive
same,Potency,[12],inactive
same,Potency,[13],8.91 µM (active)
same,Potency,[3],21.5 µM (active)
same,Potency,[5],35.5 µM (active)
CN(Cc1cnc2nc(N)nc(N)c2n1)c1ccc(C(=O)N[C@@H](CCC(=O)O)C(=O)O)cc1,Potency,[2],inactive
same,"activity change, negative = inhibition",[5],-94.2%
CN(C)CCOC(c1ccc(Cl)cc1)c1ccccn1 (configuration not stated),Potency,[2],inactive
same,Potency,[4],inactive
C=C(C)[C@H]1Cc2c(ccc3c2O[C@@H]2COc4cc(OC)c(OC)cc4[C@@H]2C3=O)O1,Potency,[2],inactive
same,Potency,[14],0.316 µM (active)
same,Potency,[7],inactive
same,Potency,[8],inactive
same,outcome,[9],inactive
same,Potency,[10],inactive
same,Potency,[11],6.17 µM (active)
same,"activity change, negative = inhibition",[5],-94.7%

# Reference: PubChem BioAssay (NCATS)
